KCNQ2 pot: potentiators of rat KCNQ2 potassium channel | Potassium voltage-gated channel subfamily KQT member 2 (Rattus norvegicus), O88943 | CHO-K1 KCNQ2, FluxOR thallium flux fluorescence; hits give high values | B-score at 10 µM | 310,000 compounds, 0.54% hits | AID 2239, 2010;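 active means fluorescence ratio B-score at least 3 SD of library B-scores, with initial fluorescence B-score within 3 of them, cut at about 5.3 in these data; same plate scores as AID 2156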;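 further: B-score of peak minus minimum over baseline fluorescence ratio after K+ and Tl+ stimulus; positive B-score means potentiation of KCNQ2 with more thallium influx and brighter signal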
KCNQ2 block: rat KCNQ2 potassium channel inhibitors, primary screen, cell-based, CHO-K1, FluxOR thallium flux, B-score; Potassium voltage-gated channel subfamily KQT member 2 (Rattus norvegicus), O88943; 20 min; hits give low values; B-score at 10 µM; 310,000 compounds, 1.1% hits; AID 2156, 2009;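 active means fluorescence ratio B-score at most minus 3 library SDs, with starting brightness B-score within 2 library SDs, cut at about -5.5 in these data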
KCNQ2 inh conf: rat KCNQ2 potassium channel inhibitors, confirmation, cell-based, thallium flux. 1,000 compounds, 57% hits. AID 493025, 2011. activity change, negative = inhibition, % at 10 µM. KCNQ2-expressing cells, inhibition; hits give low values. shares compounds with KCNQ2 block;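 further: 0% = vehicle wells and values are ratio percent relative to vehicle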
KCNQ1 spec: human KCNQ1 channel inhibition, counter-screen for KCNQ2 inhibitor project, cell-based, FluxOR thallium flux; 1,000 compounds, 15% hits; KCNQ1-expressing cells, FluxOR thallium flux fluorescence; hits give low values; activity change, negative = inhibition, % at 10 µM; shares compounds with KCNQ2 block; AID 493026, 2011;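 active means activity change at least 3 SD of negative controls below their mean in both duplicate wells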;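 further: CHO cells stably transfected with KCNQ1 and depolarized by potassium stimulus; peak minus minimum fluorescence over baseline after thallium addition; 0% = vehicle negative control and -100% = blank without thallium stimulus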
Target sequence (P51787 whole entry, looked up): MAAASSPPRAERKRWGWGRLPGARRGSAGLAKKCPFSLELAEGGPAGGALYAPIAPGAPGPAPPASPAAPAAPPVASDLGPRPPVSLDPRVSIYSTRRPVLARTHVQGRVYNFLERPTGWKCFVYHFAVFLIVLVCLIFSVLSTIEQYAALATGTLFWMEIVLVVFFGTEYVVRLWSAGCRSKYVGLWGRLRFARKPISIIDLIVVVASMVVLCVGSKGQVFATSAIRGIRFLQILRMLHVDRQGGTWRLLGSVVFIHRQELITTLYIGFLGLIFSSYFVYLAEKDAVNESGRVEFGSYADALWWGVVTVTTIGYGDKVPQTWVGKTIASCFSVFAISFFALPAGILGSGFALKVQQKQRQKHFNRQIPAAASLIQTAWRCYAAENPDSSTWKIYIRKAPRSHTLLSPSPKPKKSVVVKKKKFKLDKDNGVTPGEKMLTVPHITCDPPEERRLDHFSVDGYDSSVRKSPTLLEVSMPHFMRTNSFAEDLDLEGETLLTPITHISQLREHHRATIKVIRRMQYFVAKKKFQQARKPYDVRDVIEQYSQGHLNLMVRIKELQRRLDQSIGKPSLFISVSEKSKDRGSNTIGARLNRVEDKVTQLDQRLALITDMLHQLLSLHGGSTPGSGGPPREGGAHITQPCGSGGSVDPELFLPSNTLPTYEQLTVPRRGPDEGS
CHO Tl ctr: thallium flux change in parental CHO cells, counter-screen for KCNQ2 inhibitor project. AID 493029, 2011. shares compounds with KCNQ2 block. activity change, % at 10 µM. hits give low values. 1,000 compounds, 14% hits;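 further: 0% = vehicle negative controls with stimulus buffer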
KCNQ2 patch conf: rat KCNQ2 channel inhibitors, confirmation, cell-based, automated patch clamp, single concentration; 550 compounds, 49% hits; calls only at 10 µM; shares compounds with KCNQ2 block; AID 588531, 2011; KCNQ2-expressing cells, automated patch clamp current
Starred values were filed as active, the others as inactive; i = inactive; . = not tested or not shown; + = active, no number. An excerpt weighted towards active compounds, which were near 1.6% of everything screened. Unless noted, how the calls were made is not given here.

SMILES	KCNQ2 pot	KCNQ2 block	KCNQ2 inh conf	KCNQ1 spec	CHO Tl ctr	others
Clc1ccc(/C=N/NC(=Nc2ccccc2)c2ccccn2)c(Cl)c1	-8.19	-8.19*	-27.5%*	i	i	KCNQ2 patch conf=+
CC(C)(C)n1nnnc1C(c1cccnc1)N1CCN(c2cccc(C(F)(F)F)c2)CC1 (stereo unspecified)	1.6	i	.	.	.
COc1ccc(CCN=C(N)C(C)c2ccccc2)cc1OC (stereo unspecified)	0.65	i	.	.	.
COc1ccc(C(C(=O)NC2CCCC2)N(C(=O)c2snc(-c3ccc(F)cc3)c2N)c2ccc(F)cc2)cc1 (stereo unspecified)	.	i	.	.	.
NC(=O)CSc1nnc(-c2ccccn2)n1Cc1ccco1	.	i	.	.	.
CCc1nc2ccccc2c(C(=O)Nc2cc(C)ccc2C)c1C	-7.46	-7.46*	i	i	i
N#C/C=C(/N)N1CCN(c2ccc(Cl)c(Cl)c2)CC1	.	i	.	.	.
COc1cccc(OC)c1C(=O)Nc1ccccc1Sc1ccccc1	-6.98	-6.98*	i	i	i
O=C(O)c1ccccc1C(=O)Nc1ccccc1	0.79	i	.	.	.
CCC(CC)C(=O)N1CCN(c2ccccc2)CC1	.	i	.	.	.
COc1ccc(C(CC(=O)c2ccc(C)cc2)Nc2ccc([N+](=O)[O-])cc2)cc1 (stereo unspecified)	-6.93	-6.93*	-42.0%*	-33.0%*	-26.0%*	KCNQ2 patch conf=i
COc1ccc(N(CC(=O)NC2CCCCC2)C(=O)CNC(=O)c2ccco2)cc1	1.28	i	.	.	.
Cc1ccc(OCC(=O)NCCCNC(=O)c2ccncc2)cc1C	1.01	i	.	.	.
CCOCCCNC(=O)c1oc2ccc3c(c2c1C)C(O)CC(C)(C)O3 (stereo unspecified)	0.07	i	.	.	.
CCOC(=O)c1ccc(-c2csc(NC(=O)CN3CCC(C)CC3)n2)cc1	.	i	.	.	.
CN(C)C(C(=O)Nc1cc(Cl)cc(Cl)c1)c1ccccc1 (stereo unspecified)	-8.27	-8.27*	-29.0%*	i	i	KCNQ2 patch conf=+
CC(C)(C)c1ccccc1OCC(=O)NCc1ccccc1	.	i	.	.	.
Cc1cc(C)c(NC(=O)CSc2ccc3nnc(CCNC(=O)c4ccccc4)n3n2)c(C)c1	.	i	.	.	.
CCC1(c2ccccc2)NC(=O)N(CC(=O)Nc2ccc3c(C)cc(=O)oc3c2)C1=O (stereo unspecified)	.	i	.	.	.
CCOC(=O)CSc1nnc(CNc2ccccc2Cl)n1-c1ccccc1	-6.69	-6.69*	-25.0%*	i	i	KCNQ2 patch conf=+
Cc1ccn2c(NC(C)(C)C)c(-c3cccs3)nc2c1	0.81	i	.	.	.
CCC1(C)Cc2ccccc2-c2nc(NN)[nH]c(=O)c21 (stereo unspecified)	.	i	.	.	.
Cc1onc(-c2ccccc2)c1C(=O)Nc1nc(-c2ccccc2)cs1	-7.24	-7.24*	i	i	i
NC(=O)COC(=O)c1oc2ccccc2c1CSc1ccc(Cl)cc1	.	i	.	.	.
Cc1ccc(CN=c2c([N+](=O)[O-])nn(-c3cccc(C)c3)n2O)cc1	-7.01	-7.01*	-19.0%*	i	i	KCNQ2 patch conf=i
SMILES	KCNQ2 pot	KCNQ2 block	KCNQ2 inh conf	KCNQ1 spec	CHO Tl ctr	others
COc1cc(NC(=O)c2cc3nc(-c4ccccc4)cc(-c4ccccc4)n3n2)cc(OC)c1OC	-7.11	-7.11*	i	i	i
O=C(NCc1cc([N+](=O)[O-])ccc1O)c1cccnc1Sc1ccccc1Cl	3.22	i	.	.	.
O=C(Nc1cc(Cl)cc(Cl)c1)C(NCC1CCCO1)c1ccccc1 (stereo unspecified)	-7.77	-7.77*	i	i	i
COc1ccc(Br)cc1CN(C)CC(=O)Nc1c(Cl)cccc1Cl	.	i	.	.	.
CC(=O)Oc1ccc2cc(-c3ccccc3)c(=O)oc2c1	0.04	i	.	.	.
CC1=NOC(=O)/C1=C\c1ccc(-c2ccc(Br)cc2C(=O)O)o1	1.18	i	.	.	.
O=C(O)c1cc(Cl)c(Cl)cc1C(=O)N(Cc1ccccc1)Cc1ccccc1	-7.45	-7.45*	-30.0%*	i	i	KCNQ2 patch conf=+
COC(=O)C1CCN(C(=O)COC(=O)CCc2nc3ccccc3c(=O)[nH]2)CC1	.	i	.	.	.
CCOC(CNC(=O)Cn1nc(C)c2ccccc21)OCC	.	i	.	.	.
CCCCn1c(SCC(N)=O)nc2c(sc3ccccc32)c1=O	0.35	i	.	.	.
COc1ccc(Cl)cc1C(=O)NC(=S)Nc1ccccc1N1CCOCC1	-11.7	-11.7*	-28.0%*	i	i	KCNQ2 patch conf=+
CC(C)(C)c1ccc(Cn2c(=N)n(CC(O)c3ccco3)c3ccccc32)cc1 (stereo unspecified)	.	i	.	.	.
Cc1ccc(Cl)cc1NC(C#N)c1ccccc1 (stereo unspecified)	.	i	.	.	.
CCN1CCN(CCCNC(=O)c2ccc(NC(=O)C3=C(C)OCCS3)cc2)CC1	.	i	.	.	.
Cc1ccccc1SCC(=O)Nc1cc(C(F)(F)F)ccc1N1CCOCC1	-9.54	-9.54*	-30.0%*	i	i	KCNQ2 patch conf=i
COc1cc(-c2cc(C(=O)Nc3ccc(O)cc3)c3ccccc3n2)cc(OC)c1OC	-7.67	-7.67*	-29.5%*	i	i	KCNQ2 patch conf=+
O=C1C(C2=NC(c3ccccn3)C3C(=O)N(c4ccccc4)C(=O)C23)=C(O)c2ccccc21 (stereo unspecified)	.	i	.	.	.
COc1cccc(CSc2nc3sc(C)c(C)c3c(=O)n2Cc2ccco2)c1	-8.81	-8.81*	-28.0%*	i	i	KCNQ2 patch conf=i
O=C(NCc1ccc2c(c1)OCO2)C(=O)NCC1OCCCN1S(=O)(=O)c1ccc(F)cc1 (stereo unspecified)	0.05	i	.	.	.
COc1ccc(CNCCC(c2ccccc2)c2ccc3c(c2)OCO3)cc1 (stereo unspecified)	.	i	.	.	.
COc1cccc(C2C(C(=O)Nc3ccc(C)cc3C)=C(C)Nc3ncnn32)c1OC (stereo unspecified)	-11.7	-11.7*	i	i	i
CC(=O)Nc1c2c(nn1-c1ccccc1)CSC2	0.7	i	.	.	.
O=C(c1ccco1)N1CCN(CCOCCOc2cccc3ccccc23)CC1	0.35	i	.	.	.
O=C(Cc1cccs1)N1CCN(c2ccc(F)cc2)CC1	1.23	i	.	.	.
O=C(/C=C/c1ccccc1)NC(NC(=S)Nc1cc(Cl)ccc1Cl)C(Cl)(Cl)Cl (stereo unspecified)	.	i	.	.	.
SMILES	KCNQ2 pot	KCNQ2 block	KCNQ2 inh conf	KCNQ1 spec	CHO Tl ctr	others
CC1CCC(=C(C#N)c2nc(-c3cc4ccccc4oc3=O)cs2)CC1 (stereo unspecified)	-8.52	-8.52*	i	i	i
CCOC(=O)c1c(-c2cccs2)csc1NC(=O)CN(CC)CC	-9.86	-9.86*	i	i	i
COc1ccccc1N1CCN(C(=O)C(Cc2ccccc2)NC(=O)C2CCCCC2)CC1 (stereo unspecified)	-7.41	-7.41*	-33.0%*	i	i	KCNQ2 patch conf=+
COc1cc(NC2c3ccccc3C(=O)N2Cc2ccc3c(c2)OCO3)cc(OC)c1 (stereo unspecified)	.	i	.	.	.
Cc1ccc(NC(=O)C2CCN(S(=O)(=O)c3ccc4c(c3)NC(=O)C(C)S4)CC2)cc1Cl (stereo unspecified)	1.42	i	.	.	.
CC(C)OC(=O)/C(=C\c1cccc2ccccc12)NC(=O)c1ccccc1	.	i	.	.	.
